# Sampled rows, rich in hits. Any-hit rate of the full collection: about 3.2%.
# H9c2 protect: cardioprotection against H2O2-induced cell death, primary screen, uHTS, H9c2 cells, ATPLite luminescence; H9c2 cardiomyocytes, H2O2 injury protection, 2 h; protection from H2O2 cell death, % at 20 µM; hit rate 0.63% among 360,000;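 active = compounds giving at least 50% protection of heart cells from peroxide-induced death in the single-dose screen, raw or plate-pattern-corrected value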;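 note: 0% = DMSO wells with peroxide and 100% = DMSO wells without peroxide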
# CRFBP-R2 block: antagonists of CRF-BP/CRF-R2 complex, primary screen, cell-based, HEK293, calcium dye fluorescence, uHTS. inhibition, % at 11.8 µM. hit rate 0.59% among 350,000. CRF-induced calcium fluorescence;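 active = inhibition of the ligand-induced calcium signal above about 50% at the single tested concentration, limit read from the data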
# CRFBP-R2 agonist: agonists of CRF-BP/CRF-R2 complex, primary screen, cell-based, HEK293, calcium dye fluorescence, uHTS. CRF-binding protein / CRF receptor 2 complex (human). calcium dye fluorescence (FLIPR); percent of saturating CRF peptide response. activation, % at 13.2 µM. hit rate 0.46% among 350,000;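 active = activation of at least 50%, plus an integration ratio under a set limit after plate pattern correction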;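 note: plate controls were neutral control wells without compound for no effect and CRF at EC100 for full effect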
# aDG glyco up: activators of alpha-DG glycosylation, primary screen, uHTS, Pro5-aDG cells, AlphaScreen; alpha-DG glycosylation AlphaScreen (IIH6); 0% Pro5, 100% B10-LARGE cell signal; activation, % at 10 µM; hit rate 0.22% among 360,000; AID 624168, 2012;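 active = activation of at least 8% versus controls, or a plate z-score of at least 8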;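 note: Pro5 are CHO cells carrying HIG-tagged alpha-DG that lacks glycosylation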
# FAS TE block: FAS thioesterase domain inhibitors, primary screen, biochemical, fluorescence intensity, uHTS; recombinant FAS-TE, OMFH fluorogenic substrate, fluorescence endpoint; inhibition, % at 15 µM; hit rate 0.67% among 360,000; AID 602261, 2012;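 active = compounds whose normalised, plate-corrected inhibition of enzyme fluorescence in the single-dose primary screen is 50% or more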;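 note: 0% = DMSO with enzyme and 100% = substrate without enzyme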
# Target sequence (P49327 whole entry, looked up, the tested form may be a part): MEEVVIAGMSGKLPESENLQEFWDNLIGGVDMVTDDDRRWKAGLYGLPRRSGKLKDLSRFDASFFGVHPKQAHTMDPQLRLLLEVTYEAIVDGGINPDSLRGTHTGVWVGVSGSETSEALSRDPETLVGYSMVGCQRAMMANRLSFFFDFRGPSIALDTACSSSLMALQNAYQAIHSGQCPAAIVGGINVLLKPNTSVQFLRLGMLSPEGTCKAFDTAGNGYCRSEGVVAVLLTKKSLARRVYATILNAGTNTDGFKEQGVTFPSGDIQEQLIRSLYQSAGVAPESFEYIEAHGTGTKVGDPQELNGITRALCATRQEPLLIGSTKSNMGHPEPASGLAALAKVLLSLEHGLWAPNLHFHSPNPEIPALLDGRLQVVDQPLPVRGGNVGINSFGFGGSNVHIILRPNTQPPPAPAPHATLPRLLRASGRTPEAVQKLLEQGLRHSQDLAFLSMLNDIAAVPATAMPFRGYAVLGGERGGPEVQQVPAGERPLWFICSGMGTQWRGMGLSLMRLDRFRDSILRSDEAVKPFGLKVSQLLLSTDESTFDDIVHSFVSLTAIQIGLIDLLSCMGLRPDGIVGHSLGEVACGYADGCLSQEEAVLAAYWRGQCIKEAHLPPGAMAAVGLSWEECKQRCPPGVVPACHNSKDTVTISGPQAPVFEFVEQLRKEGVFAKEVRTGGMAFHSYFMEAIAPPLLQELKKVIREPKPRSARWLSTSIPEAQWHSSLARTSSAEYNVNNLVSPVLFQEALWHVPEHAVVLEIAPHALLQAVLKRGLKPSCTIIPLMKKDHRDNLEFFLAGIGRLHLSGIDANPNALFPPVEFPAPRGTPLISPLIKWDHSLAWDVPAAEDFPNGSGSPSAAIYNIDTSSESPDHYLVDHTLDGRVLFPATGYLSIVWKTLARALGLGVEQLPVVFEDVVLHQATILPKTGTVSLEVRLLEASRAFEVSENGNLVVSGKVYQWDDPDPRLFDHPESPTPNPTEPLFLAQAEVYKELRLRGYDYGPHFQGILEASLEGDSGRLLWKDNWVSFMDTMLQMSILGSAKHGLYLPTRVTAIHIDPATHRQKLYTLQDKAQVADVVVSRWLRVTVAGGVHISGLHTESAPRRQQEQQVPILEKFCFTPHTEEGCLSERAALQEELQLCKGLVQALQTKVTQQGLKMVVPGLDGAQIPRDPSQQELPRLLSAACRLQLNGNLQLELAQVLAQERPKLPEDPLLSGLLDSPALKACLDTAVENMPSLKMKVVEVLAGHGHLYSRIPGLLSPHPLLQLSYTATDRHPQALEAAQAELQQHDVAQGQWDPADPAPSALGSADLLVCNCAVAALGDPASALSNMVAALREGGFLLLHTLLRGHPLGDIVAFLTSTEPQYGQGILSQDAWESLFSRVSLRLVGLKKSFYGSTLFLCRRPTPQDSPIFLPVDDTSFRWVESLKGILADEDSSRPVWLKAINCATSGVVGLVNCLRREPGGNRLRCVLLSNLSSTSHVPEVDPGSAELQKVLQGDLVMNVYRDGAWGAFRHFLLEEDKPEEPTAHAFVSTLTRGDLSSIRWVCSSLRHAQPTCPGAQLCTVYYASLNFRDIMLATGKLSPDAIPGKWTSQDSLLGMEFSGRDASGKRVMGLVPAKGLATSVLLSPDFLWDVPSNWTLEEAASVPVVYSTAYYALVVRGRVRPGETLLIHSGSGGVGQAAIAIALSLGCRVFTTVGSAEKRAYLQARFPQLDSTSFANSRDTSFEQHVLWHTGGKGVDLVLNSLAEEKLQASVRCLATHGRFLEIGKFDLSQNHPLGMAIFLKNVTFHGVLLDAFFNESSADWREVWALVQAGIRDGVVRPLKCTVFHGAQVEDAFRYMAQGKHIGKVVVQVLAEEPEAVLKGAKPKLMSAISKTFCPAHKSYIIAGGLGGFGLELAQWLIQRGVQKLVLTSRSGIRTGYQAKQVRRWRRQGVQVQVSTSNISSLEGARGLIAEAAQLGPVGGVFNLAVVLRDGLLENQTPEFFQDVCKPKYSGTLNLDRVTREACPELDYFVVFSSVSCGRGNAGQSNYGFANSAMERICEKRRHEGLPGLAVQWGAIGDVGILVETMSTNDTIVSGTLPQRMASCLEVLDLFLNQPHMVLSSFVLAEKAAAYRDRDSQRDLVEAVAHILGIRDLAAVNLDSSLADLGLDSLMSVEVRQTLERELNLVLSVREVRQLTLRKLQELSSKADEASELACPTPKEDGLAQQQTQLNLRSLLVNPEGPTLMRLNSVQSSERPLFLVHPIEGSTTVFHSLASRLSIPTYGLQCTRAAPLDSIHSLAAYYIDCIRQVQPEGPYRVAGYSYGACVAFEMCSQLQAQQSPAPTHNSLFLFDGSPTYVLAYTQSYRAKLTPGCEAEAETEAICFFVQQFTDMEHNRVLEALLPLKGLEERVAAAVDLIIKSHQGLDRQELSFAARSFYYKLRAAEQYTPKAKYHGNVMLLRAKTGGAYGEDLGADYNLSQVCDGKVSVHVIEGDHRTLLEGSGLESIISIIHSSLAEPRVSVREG
# PfG6PD inh: PfG6PD enzyme inhibitors, primary screen, biochemical, fluorescence intensity, uHTS; inhibition, % at 20 µM; glucose-6-phosphate dehydrogenase-6-phosphogluconolactonase (Plasmodium falciparum 3D7); PfGluPho enzyme, NADPH resazurin-diaphorase fluorescence; hit rate 0.78% among 350,000; AID 504690, 2011;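 active = inhibition reaching at least a set limit at 20 µM in the primary screen, cut at about 59% in these data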;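 note: 0% = DMSO wells with substrate and 100% = DMSO wells lacking glucose-6-phosphate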
# PfG6PD confirm: PfG6PD inhibitors, hit retest, confirmation, biochemical, fluorescence intensity, single concentration. shares compounds with PfG6PD inh. recombinant PfGluPho, NADPH-diaphorase-resazurin fluorescence. inhibition, % at 20 µM. hit rate 34% among 2,400. AID 504753, 2011;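 active = inhibition of at least 50% at 20 µM in any single replicate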;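 note: 0% = DMSO with substrate and 100% = DMSO lacking glucose-6-phosphate substrate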
# Diaph ctr 10uM: diaphorase inhibitors and chemical oxidizers, confirmation, counter-screen for P. falciparum G6PD inhibitor project, biochemical, fluorescence intensity, 10 µM NADPH | shares compounds with PfG6PD inh | diaphorase-coupled resazurin reduction, NADPH 10 uM | inhibition, % at 20 µM | hit rate 39% among 820 | AID 504862, 2011;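 active = average inhibition reaching 50% or more with the compound at 20 µM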;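 note: resorufin red fluorescence formed as diaphorase reduces resazurin using NADPH; 0% = DMSO with enzyme and 100% = DMSO without enzyme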
# Diaph ctr 30uM: diaphorase inhibitors and chemical oxidizers, confirmation, counter-screen for P. falciparum G6PD inhibitor project, biochemical, fluorescence intensity, 30 µM NADPH; shares compounds with PfG6PD inh; Diaphorase/resazurin coupled assay, resorufin fluorescence; inhibition, % at 20 µM; hit rate 29% among 820;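 active = inhibition averaging 50% or more, tested at 20 µM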;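 note: 0% = DMSO with enzyme and 100% = DMSO wells lacking diaphorase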
# The depositor's hits bear a star; x = not tested or not shown; ! = not confirmed by another sample.
SMILES,H9c2 protect,CRFBP-R2 block,CRFBP-R2 agonist,aDG glyco up,FAS TE block,PfG6PD inh,PfG6PD confirm,others
CCCCNc1cc(NC(C)=O)cc2cc(OC)c(OC)cc12,-24,7,2,6,-3,72*,43,
CC(C)c1ccc(NC(=O)CCN2C(=O)[C@@H]3Cc4ccccc4CN3C2=O)cc1,-4,-13,1,0,1,-11,x,
O=C(c1csc2ccccc12)N1CCN(c2ccc(Cl)c(Cl)c2)CC1,-15,1,-1,3,25,9,x,
CC1(OC(=O)C2CCCC2)C(=O)C=C2C=C(c3ccsc3)N(CC3CC3)C=C2C1=O (stereo unspecified),9,3,1,0,-10,68*,50*,Diaph ctr 10uM=12;Diaph ctr 30uM=14
CCc1nc2ccc(C(=O)NCCN3CCNC3=O)cn2c1N(C)Cc1ccc(OC)cc1,11,x,x,0,-5,x,x,
COc1ccccc1C(=O)NCCC(=O)NCc1ccncc1,-5,6,1,0,-4,-4,x,
O=C(CSc1nnnn1-c1ccc(Cl)cc1)NC1CCS(=O)(=O)C1 (stereo unspecified),-1,14,0,0,-7,0,x,
COc1ccc(-c2cc3nc(C)cc(C)n3n2)cc1,-7,16,-1,1,-3,61*,20,
O=C(CCC(=O)N1CCOCC1)Nc1ccc(Cl)c(Cl)c1,-1,-13,2,0,-3,15,x,
O=C1C=CC(=O)c2c(O)c(N3CCN(CCO)CC3)c(Cl)c(O)c21,-15,11,4,0,1,103*,89*,Diaph ctr 10uM=54*;Diaph ctr 30uM=57*
CCOC(=O)c1sc(NC(=O)c2cccc(S(=O)(=O)N(CC)CC)c2)cc1C,-4,1,-1,6,-1,6,x,
Cc1ccc(NC(=O)CNC(=O)C2CCCCC2)nc1,0,-11,3,0,-6,4,x,
Cc1ccccc1NC(=O)CCN1CCc2ccccc2C1,3,-7,-2,0,2,-5,x,
COC(CNc1cc(=O)oc2ccccc12)OC,-2,5,-1,0,-5,6,x,
O=C(N/N=C/c1ccccc1)c1ccc(CN2C(=O)c3cccc4cccc2c34)cc1,6,3,-1,0,-2,-3,x,
CN(C)c1ccc(NC(=S)c2ccc3ccccc3n2)cc1,-14,-21,2,0,13,67*,37,
O=S(=O)(c1cccc(-c2csc(-c3cccnc3)n2)c1)N1CCCCC1,-4,-5,1,0,22,8,x,
Cc1nc2ccccc2c(=O)n1/N=C/c1ccc(C(C)C)cc1,1,25,1,0,7,21,x,
CC(=O)Nc1cc(OC(C)=O)c2nonc2c1OC(C)=O,-16,6,0,1,-8,80*,53*,Diaph ctr 10uM=18;Diaph ctr 30uM=24
Cc1cc(C)nc(NNS(=O)(=O)c2ccc(F)c(Cl)c2)n1,-3,-7,0,0,-9,33,x,
Cc1ccc(S(=O)(=O)N(C)C)cc1NC(=O)CCc1ccccc1,10,13,2,0,-2,-5,x,
COc1ccc(Cl)cc1C=CC=Nc1ccccc1O,-16,-8,5,4,3,76*,19,
CCOc1ccccc1C(=O)N1CCN(c2ccc(C(F)(F)F)cn2)CC1,-14,-15,0,3,3,0,x,
Cc1nc(SCC(=O)Nc2ccc3[nH]c(=O)[nH]c3c2)nc(C)c1C,-1,-1,2,0,-6,64*,8,
CC(=O)c1ccc(NC(=O)C2Cc3ccccc3CN2C(=O)c2ccccc2)cc1 (stereo unspecified),2,-11,-2,0,-2,68*,37,
SMILES,H9c2 protect,CRFBP-R2 block,CRFBP-R2 agonist,aDG glyco up,FAS TE block,PfG6PD inh,PfG6PD confirm,others
CCn1c(SCc2nc3ccccc3[nH]2)nnc1-c1cccs1,-11,0,-1,0,-4,43,x,
Cc1ccc(-c2csc(NC(=O)c3ccc(F)cc3)c2C(=O)O)cc1,-4,32,-5,0,-6,88*,44,
C=CCn1c(C)cc(C(=O)COC(=O)CCc2cc(OC)c(OC)c(OC)c2)c1C,-4,-14,-2,0,1,80*,24,
COc1ccc(NC(=O)c2ccc(-c3ccccc3Cl)o2)cc1,-19,8,-4,0,20,65*,13,
COC(=O)c1ccccc1NC(=O)c1sc(=S)n(C)c1N,1,4,0,0,13,63*,40,
S=C(Nc1ccccn1)c1ccccn1,-20,14,2,0,-3,67*,13,
CC(C)Oc1ccc(CNC(=S)Nc2ccccc2)cc1Cl,-9,14,0,0,17,-4,x,
Cc1cc(C(=O)COc2cccc(-n3cnnn3)c2)c(C)n1-c1ccccc1,-21,40,0,3,36,74*,26,
COc1cccc(OCCNc2cc(Cl)ccc2[N+](=O)[O-])c1,-3,2,-2,0,34,63*,-12,
COc1cc(/C=N/NC(=O)c2ccc(COc3cc(C)ccc3C(C)C)cc2)cc(OC)c1O,26,-40,1,2,8,9,x,
Cc1ccc(OS(=O)(=O)c2c(C)nn(C)c2Cl)c(C)c1,1,31,1,0,9,75*,34,
Cc1cc(C)c(S(=O)(=O)Nc2ccc3c4c(cccc24)CC3)c(C)c1,-22,29,-1,0,23,91*,30,
COc1ccc(-n2nc(C(=O)NCC(=O)NCc3ccc(F)cc3)c3ccccc3c2=O)cc1,13,-7,-1,0,3,-16,x,
CC(C)(C)N1C(=O)c2ccccc2NC(=O)N1Cc1ccccc1,1,-12,-1,0,-3,24,x,

# High-throughput results from PubChem BioAssay.
